{
  "source": "PubChem BioAssay AID738",
  "about": "(SRMLSC, 2007)",
  "note": "Hit rate of the full screen: of about 98,000 compounds, about 4,900 (5%) were called active. The sample as a whole holds a higher share of actives than the screen did. Unmarked numbers belong to inactive results. No stated cut-off is given here; in the data, active means inhibition above about 30%; inactive means the rest.",
  "data": [
    {"assay": "growth inhibition of yeast control strain, primary screen, counter-screen for post-Golgi transport modulator project (AID 738)", "conditions": "efflux-deficient yeast background strain, growth absorbance A615, 16 h; at 10 µM; hits give high values", "values": [
      {"smiles": "Cc1cc(C)c(C#N)c(SCc2[nH]nc3c2C(c2ccccc2)C(C#N)=C(N)O3)n1", "note": "(configuration not stated)", "inhibition": "-0.29%"},
      {"smiles": "COC(=O)Cc1cc(=O)oc2c(C)c(O)ccc12", "inhibition": "7.59%"},
      {"smiles": "O=C(CNC(=O)c1cc2c(s1)CCC2)Nc1ccccc1Br", "inhibition": "-4.14%"},
      {"smiles": "C/C(=N/NC(=O)c1ccc(NC(=O)c2ccc(F)cc2)cc1)c1ccccc1", "inhibition": "4.86%"},
      {"smiles": "O=S(=O)(/N=C(/Nc1ccccn1)c1ccccc1)c1ccc(Cl)cc1", "inhibition": "1.53%"},
      {"smiles": "Cc1ccc(C(=O)N/C(=C/C=C/c2ccccc2)C(=O)NCc2ccco2)cc1", "inhibition": "-1.68%"},
      {"smiles": "CC(NCCO)C(=O)C12CC3CC(CC(C3)C1)C2", "note": "(configuration not stated)", "inhibition": "-1.14%"},
      {"smiles": "CCN(CC)S(=O)(=O)c1cc([N+](=O)[O-])ccc1NNC(=O)Nc1ccccc1", "inhibition": "5.17%"},
      {"smiles": "CC(Sc1nc2ccccc2c(=O)n1Cc1ccco1)C(=O)c1ccccc1", "note": "(configuration not stated)", "inhibition": "20.6%"},
      {"smiles": "Cc1ccc(-c2noc(CSc3nnc(-c4ccncc4)n3-c3ccc(F)cc3)n2)cc1", "inhibition": "38.4% (active)"},
      {"smiles": "CCC(=O)Nc1ccccc1N1CCN(S(C)(=O)=O)CC1", "inhibition": "13.1%"},
      {"smiles": "O=C(Nc1nnc(SCc2ccc(Cl)cc2Cl)s1)C1COc2ccccc2O1", "note": "(configuration not stated)", "inhibition": "5%"},
      {"smiles": "Cc1cccc(N2C(=O)C3C(c4ccccc4)OC4(C(=O)c5ccccc5C4=O)C3C2=O)c1", "note": "(configuration not stated)", "inhibition": "-14.2%"},
      {"smiles": "c1ccc2c(CSCc3nc4ccccc4[nH]3)cccc2c1", "inhibition": "14.3%"},
      {"smiles": "O=c1cc(CN2CCN(c3cccc(Cl)c3)CC2)c2cc3c(cc2o1)CCCC3", "inhibition": "1.31%"},
      {"smiles": "CCOC(=O)c1sc2nc(SC)nc(-c3ccccc3)c2c1N", "inhibition": "-7.15%"},
      {"smiles": "O=C(COc1ccc2c(C(F)(F)F)cc(=O)oc2c1)Nc1ccc2c(c1)OCCO2", "inhibition": "3.57%"},
      {"smiles": "COC(=O)/C=C/C(=O)NCc1ccco1", "inhibition": "4.81%"},
      {"smiles": "O=C(CSc1nnc(-c2ccco2)n1Cc1ccccc1)NC(=O)NCc1ccco1", "inhibition": "-1.05%"},
      {"smiles": "O=C(NCC1CCC(C(=O)O)CC1)OCc1ccccc1", "note": "(configuration not stated)", "inhibition": "8.23%"},
      {"smiles": "O=c1oc2c(Cl)cc(Cl)cc2cc1-c1nnc(Nc2ccccc2F)s1", "inhibition": "-3.4%"},
      {"smiles": "Cc1c(NC(=O)CCCOc2ccccc2)cccc1[N+](=O)[O-]", "inhibition": "2.57%"},
      {"smiles": "Cc1nn(C)cc1/C=C1\\CCC/C(=C\\c2cn(C)nc2C)C1=O", "inhibition": "12.9%"},
      {"smiles": "CC(C)(C)Cc1nnc(NC(=O)c2cc(-c3ccccc3)nc3ccccc23)s1", "inhibition": "9.13%"},
      {"smiles": "Cc1cc(C(=O)Nc2c(C)n(C)n(-c3ccccc3)c2=O)cs1", "inhibition": "2.08%"},
      {"smiles": "Cc1ccc(C(=O)c2c(NC(=O)c3ccncc3)sc3c2CCCC3)cc1", "inhibition": "65.8% (active)"},
      {"smiles": "O=C(Nc1ccc2c(c1)OCCO2)c1ccc(Cl)c(S(=O)(=O)N2CCCCC2)c1", "inhibition": "7.53%"},
      {"smiles": "COC(=O)Nc1c(C)n(C)n(-c2ccccc2)c1=O", "inhibition": "6.08%"},
      {"smiles": "O=C(CCN1C(=O)c2ccncc2C1=O)Nc1ccc2c(c1)OCCO2", "inhibition": "30.7% (active)"},
      {"smiles": "CCCN(CCC)C(=O)C1c2ccccc2Oc2ccccc21", "inhibition": "31.5% (active)"},
      {"smiles": "Cc1nn(-c2ncc(C(F)(F)F)cc2Cl)c(=O)n1-c1ccccc1", "inhibition": "10.2%"},
      {"smiles": "Clc1ccc(COn2c(-c3ccc(Cl)cc3Cl)nc3ncccc32)cc1", "inhibition": "66.1% (active)"},
      {"smiles": "CCOC(=O)Cc1csc(NC(=O)C(C)(C)C)n1", "inhibition": "50.5% (active)"},
      {"smiles": "O=C(Nc1ccccc1)c1ccc2nsnc2c1", "inhibition": "12.1%"},
      {"smiles": "Cc1nn(C)cc1C(=O)NNC(=S)Nc1ccc(Cl)cc1", "inhibition": "2.4%"},
      {"smiles": "CSc1ccccc1C(=O)Nc1cccc(C(C)=O)c1", "inhibition": "-2.07%"},
      {"smiles": "Cc1c(C#N)c(NC(=O)c2ccccc2)n(Cc2ccccc2)c1C", "inhibition": "8.33%"},
      {"smiles": "C=CCNC(=O)c1sc(SC)cc1-c1ccc(Cl)cc1", "inhibition": "11.2%"},
      {"smiles": "O=C(CCC(=O)c1cccs1)NCc1ccccc1", "inhibition": "-10%"},
      {"smiles": "CC(=O)Nc1cc(C(=O)O)ccc1S(=O)(=O)c1ccc(Cl)cc1", "inhibition": "8.39%"},
      {"smiles": "Cc1cccc(OCc2nnc(SCc3nc4cc(C(F)(F)F)ccc4c(=O)[nH]3)o2)c1", "inhibition": "2.6%"},
      {"smiles": "COc1cc(OC)c(C(=O)NC2CC(C)(C)NC(C)(C)C2)cc1OC", "inhibition": "-5.38%"},
      {"smiles": "COc1cc(NS(=O)(=O)c2ccc(N/C=C(\\C=O)c3nc4cc(Cl)ccc4o3)cc2)nc(OC)n1", "inhibition": "-2.08%"},
      {"smiles": "Cc1ccc(C(=O)c2c(NC(=O)c3ccccc3)sc(C)c2C)cc1", "inhibition": "4.53%"},
      {"smiles": "O=C(Nc1ccc(Cl)cc1)N1CCc2[nH]c3ccccc3c2C1", "inhibition": "36.5% (active)"},
      {"smiles": "Cc1occc1C(=O)NNC(=S)NCC(C)C", "inhibition": "3.2%"},
      {"smiles": "CC1(C)CCCC2=C1CC1C(=O)N(c3ccccc3)C(=O)C1C2", "note": "(configuration not stated)", "inhibition": "18.5%"},
      {"smiles": "Cc1cccc2cc(CN(Cc3nnnn3Cc3ccccc3)C3CCCC3)c(=O)[nH]c12", "inhibition": "13.2%"},
      {"smiles": "COc1ccccc1N1CCN(CCCCOc2ccc(F)cc2)CC1", "inhibition": "-0.55%"},
      {"smiles": "COc1cccc(-c2cc(C(=O)N/N=C/c3ccc(OC)c(COC(C)=O)c3)c3ccccc3n2)c1", "inhibition": "-0.83%"},
      {"smiles": "CCOC(=O)C1Sc2[nH]c(=O)sc2C(c2ccc(Cl)cc2)C1C(=O)OCC", "note": "(configuration not stated)", "inhibition": "12%"},
      {"smiles": "CNC(=O)c1csc(-c2ccccc2)n1", "inhibition": "-5.25%"},
      {"smiles": "CCOC(=O)N1CCC(NC(=O)Cn2cc3c(n2)CCCCC3)CC1", "inhibition": "31.9% (active)"},
      {"smiles": "Cc1ccc(-c2nc3ccccc3[nH]2)cc1NC(=O)c1sc2ccccc2c1Cl", "inhibition": "12.1%"},
      {"smiles": "CCCC(=O)N1CCc2[nH]c3ccccc3c2C1", "inhibition": "-9.39%"},
      {"smiles": "Cc1cc(-c2ccccc2)n2nc(C)c(-c3ccccc3)c2n1", "inhibition": "0.91%"},
      {"smiles": "COCCOC(=O)C1=C(C)NC(=O)NC1c1ccc(Cl)cc1", "note": "(configuration not stated)", "inhibition": "2.51%"},
      {"smiles": "Cc1ccc(-c2noc(CSc3nnc(-c4cccs4)n3C)n2)cc1", "inhibition": "5.22%"},
      {"smiles": "Cc1ccc(CNC(=O)CCNC(=O)Cn2ccc3ccccc3c2=O)cc1", "inhibition": "7.83%"},
      {"smiles": "COc1cccc(Oc2ccc(N)cc2)c1", "inhibition": "34% (active)"},
      {"smiles": "COc1cccc(-c2cc3nc4c(c(N5CCC6(CC5)OCCO6)n3n2)CCCC4)c1", "inhibition": "77.5% (active)"},
      {"smiles": "O=C(NCc1cccnc1)c1ccc(CS(=O)(=O)c2ccc(Br)cc2)o1", "inhibition": "-2.42%"},
      {"smiles": "CC(C)Cn1c(CN(Cc2ccccc2)Cc2ccccc2)nc2c1c(=O)n(C)c(=O)n2C", "inhibition": "33.1% (active)"},
      {"smiles": "CCOC(=O)c1[nH]c2ccc(C)cc2c1N=C(C)N(C)C", "inhibition": "30.6% (active)"},
      {"smiles": "CCOc1ccc(N(CC(=O)NC2CCCCCC2)S(=O)(=O)c2c(C)[nH]c(=O)[nH]c2=O)cc1", "inhibition": "5.91%"},
      {"smiles": "Clc1ccccc1SCc1nc2ccccc2[nH]1", "inhibition": "9.02%"},
      {"smiles": "COc1ccc(-c2cc(C(=O)n3cnc4ccccc43)c3ccccc3n2)cc1", "inhibition": "15.1%"},
      {"smiles": "Cc1cc2c(cc1C)N(C(=O)CN1C(=O)c3ccccc3C1=O)C(C)(C)c1ssc(=S)c1-2", "inhibition": "32.6% (active)"},
      {"smiles": "Cc1ccc(Oc2ccc3c(c2)C(=O)N(c2cccc4cccnc24)C3=O)cc1", "inhibition": "9.43%"},
      {"smiles": "CCOc1cccc(C(=O)Nc2cccnc2)c1", "inhibition": "-3.62%"},
      {"smiles": "COc1ccc(NC(=O)COC(=O)Cn2c(C)nc3ccccc32)cc1OC", "inhibition": "1.03%"},
      {"smiles": "COc1ccc(/C=C2\\CCCC3C2=NN(C(=O)c2scnc2C)C3c2ccc(OC)cc2)cc1", "note": "(configuration not stated)", "inhibition": "9.28%"},
      {"smiles": "Clc1cccc(-c2nc3nc4ccccc4nc3n2Cc2ccco2)c1", "inhibition": "32.4% (active)"},
      {"smiles": "Clc1ccc(-c2cc(COc3ccccc3)no2)cc1Cl", "inhibition": "5.93%"},
      {"smiles": "CCCCN=C1N/C(=C\\c2ccco2)C(=O)N1c1ccccc1", "inhibition": "13.4%"},
      {"smiles": "CCN(CC)c1ccc(/C=N/Nc2nc(C)cc(=O)[nH]2)cc1", "inhibition": "-2.13%"},
      {"smiles": "Cc1cccc(CSc2nnc(Cn3c(=O)sc4ccccc43)n2C)c1", "inhibition": "13.1%"},
      {"smiles": "CCCc1cc(-c2n[nH]c(=S)n2Cc2ccccc2)cs1", "inhibition": "37.9% (active)"},
      {"smiles": "Cc1ccc(NC(=O)N2CCC(C(=O)NCc3ccc(F)cc3)CC2)cc1", "inhibition": "1.66%"},
      {"smiles": "Clc1ccc(C2CC(c3cccs3)n3ncnc3N2)cc1Cl", "note": "(configuration not stated)", "inhibition": "43% (active)"},
      {"smiles": "O=C(CN1C(=O)NC(Cc2ccccc2)(Cc2ccccc2)C1=O)NCC1CCCCC1", "inhibition": "16.1%"},
      {"smiles": "CCOC(=O)Cc1csc(NC(NC(=O)OCC)(C(F)(F)F)C(F)(F)F)n1", "inhibition": "-12.3%"},
      {"smiles": "CCOC(=O)c1ccc(NC(=O)CSc2ncccn2)cc1", "inhibition": "31.1% (active)"},
      {"smiles": "COC(=O)C(NC(=O)c1ccc(OC)cc1)(Nc1ncc(S(=O)(=O)c2ccc([N+](=O)[O-])cc2)s1)C(F)(F)F", "note": "(configuration not stated)", "inhibition": "6.12%"},
      {"smiles": "CCOC(=O)c1[nH]c2ccccc2c1N=C(C)N(CC)CC", "inhibition": "-8.42%"},
      {"smiles": "CCOC(=O)c1cccc(NC(=O)CN(c2ccc(C)cc2)S(=O)(=O)c2c(C)noc2C)c1", "inhibition": "26.9%"},
      {"smiles": "C=C(C)COc1ccc(-c2n[nH]c(C)c2-c2ccccc2)c(O)c1", "inhibition": "34.8% (active)"},
      {"smiles": "Cc1ccc(-c2nnc(C)c(N3CC(C)OC(C)C3)n2)cc1", "note": "(configuration not stated)", "inhibition": "20.1%"},
      {"smiles": "Cn1nc(C(F)(F)F)c(C(=O)Nc2cccc(C(F)(F)F)c2)c1SCc1ccc(Cl)cc1", "inhibition": "9.33%"},
      {"smiles": "Cc1cc(C)c2cc(CN(Cc3cccs3)Cc3nnnn3CC3CCCO3)c(=O)[nH]c2c1", "note": "(configuration not stated)", "inhibition": "17%"},
      {"smiles": "CCc1cc(C(c2ccccc2OC)N2CCOCC2)c(NC(=O)c2ccccc2)s1", "note": "(configuration not stated)", "inhibition": "14.6%"},
      {"smiles": "Cc1cc(C)c2c(-n3cccc3)c(C(=O)NNS(=O)(=O)c3ccc(F)cc3)sc2n1", "inhibition": "4.13%"},
      {"smiles": "Cc1ccc(NC(=O)COc2ccc(-n3ccnc3)cc2)cc1Cl", "inhibition": "34.5% (active)"},
      {"smiles": "Cc1c(Br)cc(C(=O)N2CCCCCC2)c(C)c1C", "inhibition": "38.8% (active)"},
      {"smiles": "Cc1ccc2c(c1)c1ncnc(N3CCc4ccccc4C3)c1n2C", "inhibition": "30% (active)"},
      {"smiles": "COc1ccc(-c2cc(C)nc3nc(N)nn23)cc1", "inhibition": "5.75%"},
      {"smiles": "Cc1cc(OC(=O)c2c(Cl)cccc2Cl)nc(C)n1", "inhibition": "3.63%"}
    ]}
  ]
}
